The text below walks through data of paper PMC7862700, “An all-to-all approach to the identification of sequence-specific readers for epigenetic DNA modifications on cytosine”.

Holding throughout (experiment): DAPPL (digital affinity profiling via proximity ligation, sequencing); 10 mM Tris-HCl pH 7.5, 50 mM NaCl, 1 mM DTT, 4% glycerol, room temperature, 30 min; GST-TFs on glutathione beads, 16-mer random dsDNA library, 0.1% formaldehyde crosslink after washing; high values mean tight binding
In assay [1] the target is T1, FEV (Homo sapiens, UniProt Q99581 1-238).
T1 sequence: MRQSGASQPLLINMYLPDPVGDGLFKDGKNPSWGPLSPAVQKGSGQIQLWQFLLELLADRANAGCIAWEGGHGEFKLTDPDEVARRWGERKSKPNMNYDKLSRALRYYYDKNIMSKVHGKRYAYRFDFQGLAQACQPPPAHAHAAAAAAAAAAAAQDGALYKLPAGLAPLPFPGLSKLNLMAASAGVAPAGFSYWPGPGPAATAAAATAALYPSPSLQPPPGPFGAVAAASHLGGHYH
The settings on record: protein: recombinant; tags: N-terminal GST; dsDNA, one strand shown. The essentials:
(§1)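 Each value of binding signal is a hexamer's read frequency for a factor divided by the same hexamer's frequency in the tag-only sample. Barcoded, bead-captured GST fusions of human transcription factors made in yeast were pooled with that sample and incubated with 200 nmole of a random double-stranded 16-mer DNA library in Tris/NaCl/DTT/glycerol buffer at room temperature for 30 min. Washing, 0.1% formaldehyde crosslinking, proximity ligation, PCR and Illumina NextSeq500 sequencing followed.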

The target of assay [2] is ETV5 (Homo sapiens, UniProt P41161 1-510). The following applies: protein: recombinant; tags: N-terminal GST; dsDNA, one strand shown. In a few lines:
as §1

Assay [3] has as its target HSF1 (Homo sapiens, UniProt Q00613 1-529). The following applies: protein: recombinant; tags: N-terminal GST; chain copies: 3; dsDNA, one strand shown. In a few lines:
as §1

Assay [4] concerns the target T2, SPIC (Homo sapiens, UniProt Q8N5J4 1-248).
T2 sequence: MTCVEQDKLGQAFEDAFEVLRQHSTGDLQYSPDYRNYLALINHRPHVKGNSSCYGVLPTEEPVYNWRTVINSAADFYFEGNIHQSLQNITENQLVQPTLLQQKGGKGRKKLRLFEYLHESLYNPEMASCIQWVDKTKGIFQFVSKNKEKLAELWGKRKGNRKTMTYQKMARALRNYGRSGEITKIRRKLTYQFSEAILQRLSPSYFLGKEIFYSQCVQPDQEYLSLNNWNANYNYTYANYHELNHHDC
The settings on record: protein: recombinant; tags: N-terminal GST; dsDNA, one strand shown. In a few lines:
as §1

The target in assay [5] is ELF4 (Homo sapiens, UniProt Q99607 1-663). The settings on record: protein: recombinant; tags: N-terminal GST; dsDNA, one strand shown. In a few lines: as §1
Assay [6] has as its target T3, ELK4 (Homo sapiens, UniProt P28324-2 1-405).
T3 sequence: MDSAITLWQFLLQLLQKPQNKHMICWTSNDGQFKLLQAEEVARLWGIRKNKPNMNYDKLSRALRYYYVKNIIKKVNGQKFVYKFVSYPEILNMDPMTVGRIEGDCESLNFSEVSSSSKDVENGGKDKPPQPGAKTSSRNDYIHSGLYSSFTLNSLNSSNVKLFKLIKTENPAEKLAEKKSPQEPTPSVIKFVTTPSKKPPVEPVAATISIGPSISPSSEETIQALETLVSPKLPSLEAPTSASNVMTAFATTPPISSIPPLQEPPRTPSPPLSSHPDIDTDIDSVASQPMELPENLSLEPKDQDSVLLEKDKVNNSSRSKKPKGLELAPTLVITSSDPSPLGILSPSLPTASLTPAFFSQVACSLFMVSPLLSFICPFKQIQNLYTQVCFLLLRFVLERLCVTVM
The following applies: protein: recombinant; tags: N-terminal GST; dsDNA, one strand shown. The essentials: as §1

Assay [7] deals with T4, ETV2 (Homo sapiens, UniProt O00321 1-342).
T4 sequence: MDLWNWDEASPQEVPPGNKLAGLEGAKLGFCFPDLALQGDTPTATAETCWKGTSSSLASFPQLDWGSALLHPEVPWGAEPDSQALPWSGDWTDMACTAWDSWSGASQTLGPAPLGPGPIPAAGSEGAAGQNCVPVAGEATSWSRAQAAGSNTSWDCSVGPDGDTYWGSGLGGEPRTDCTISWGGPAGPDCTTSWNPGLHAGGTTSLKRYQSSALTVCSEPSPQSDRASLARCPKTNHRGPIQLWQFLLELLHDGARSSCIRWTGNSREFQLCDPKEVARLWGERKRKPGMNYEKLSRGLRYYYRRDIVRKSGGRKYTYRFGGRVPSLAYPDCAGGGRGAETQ
The settings on record: protein: recombinant; tags: N-terminal GST; dsDNA, one strand shown. In a few lines:
as §1

For assay [8], the target named is T5, ELF3 (Homo sapiens, UniProt P78545 1-371).
T5 sequence: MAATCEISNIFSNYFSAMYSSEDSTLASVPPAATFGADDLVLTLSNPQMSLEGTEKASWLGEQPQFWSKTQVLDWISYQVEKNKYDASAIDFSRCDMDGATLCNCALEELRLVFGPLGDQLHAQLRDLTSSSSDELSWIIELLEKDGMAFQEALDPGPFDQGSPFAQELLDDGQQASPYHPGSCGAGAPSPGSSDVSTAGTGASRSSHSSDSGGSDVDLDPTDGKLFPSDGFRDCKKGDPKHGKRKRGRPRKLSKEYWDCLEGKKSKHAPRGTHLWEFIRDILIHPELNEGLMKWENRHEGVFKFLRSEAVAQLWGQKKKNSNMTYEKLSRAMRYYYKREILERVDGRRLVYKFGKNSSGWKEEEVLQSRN
The settings on record: protein: recombinant; tags: N-terminal GST; dsDNA, one strand shown. The essentials:
as §1

In assay [9] the target is CRX (Homo sapiens, UniProt O43186 1-299). The following applies: protein: recombinant; tags: N-terminal GST; dsDNA, one strand shown. The essentials:
as §1

The target in assay [10] is ETV1 (Homo sapiens, UniProt P50549 1-477). The settings on record: protein: recombinant; tags: N-terminal GST; dsDNA, one strand shown. In a few lines: as §1
In assay [11] the target is T6, ERF (Homo sapiens, UniProt P50548 1-548).
T6 sequence: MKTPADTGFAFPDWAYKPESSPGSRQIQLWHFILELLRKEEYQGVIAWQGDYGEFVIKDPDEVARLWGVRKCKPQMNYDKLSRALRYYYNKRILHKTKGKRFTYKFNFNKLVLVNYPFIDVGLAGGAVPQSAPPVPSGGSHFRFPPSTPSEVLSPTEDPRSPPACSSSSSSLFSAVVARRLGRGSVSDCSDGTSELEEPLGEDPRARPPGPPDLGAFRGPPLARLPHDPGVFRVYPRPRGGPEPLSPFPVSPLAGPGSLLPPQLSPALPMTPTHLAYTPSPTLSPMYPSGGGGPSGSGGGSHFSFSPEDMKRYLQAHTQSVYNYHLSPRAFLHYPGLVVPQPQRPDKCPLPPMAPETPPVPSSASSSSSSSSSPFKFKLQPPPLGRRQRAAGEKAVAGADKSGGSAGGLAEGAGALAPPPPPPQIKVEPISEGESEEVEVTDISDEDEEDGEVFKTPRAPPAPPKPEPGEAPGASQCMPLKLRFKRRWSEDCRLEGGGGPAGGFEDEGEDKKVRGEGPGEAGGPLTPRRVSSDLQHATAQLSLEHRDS
The following applies: protein: recombinant; tags: N-terminal GST; dsDNA, one strand shown. The essentials:
as §1

The target in assay [12] is T7, ETV3L (Homo sapiens, UniProt Q6ZN32 1-361).
T7 sequence: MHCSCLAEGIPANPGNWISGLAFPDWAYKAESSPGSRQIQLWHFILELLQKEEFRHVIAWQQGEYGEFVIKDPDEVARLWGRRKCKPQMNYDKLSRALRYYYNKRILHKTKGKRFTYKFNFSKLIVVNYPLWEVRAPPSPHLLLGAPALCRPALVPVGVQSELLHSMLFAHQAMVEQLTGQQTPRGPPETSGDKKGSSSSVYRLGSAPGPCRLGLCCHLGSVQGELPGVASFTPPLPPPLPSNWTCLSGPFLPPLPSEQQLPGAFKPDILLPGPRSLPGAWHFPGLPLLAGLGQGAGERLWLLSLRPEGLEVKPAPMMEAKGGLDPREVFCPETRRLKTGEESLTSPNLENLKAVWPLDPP
The settings on record: protein: recombinant; tags: N-terminal GST; dsDNA, one strand shown. In a few lines: as §1

For assay [13], the target named is T8, ETS2 (Homo sapiens, UniProt P15036 1-469).
T8 sequence: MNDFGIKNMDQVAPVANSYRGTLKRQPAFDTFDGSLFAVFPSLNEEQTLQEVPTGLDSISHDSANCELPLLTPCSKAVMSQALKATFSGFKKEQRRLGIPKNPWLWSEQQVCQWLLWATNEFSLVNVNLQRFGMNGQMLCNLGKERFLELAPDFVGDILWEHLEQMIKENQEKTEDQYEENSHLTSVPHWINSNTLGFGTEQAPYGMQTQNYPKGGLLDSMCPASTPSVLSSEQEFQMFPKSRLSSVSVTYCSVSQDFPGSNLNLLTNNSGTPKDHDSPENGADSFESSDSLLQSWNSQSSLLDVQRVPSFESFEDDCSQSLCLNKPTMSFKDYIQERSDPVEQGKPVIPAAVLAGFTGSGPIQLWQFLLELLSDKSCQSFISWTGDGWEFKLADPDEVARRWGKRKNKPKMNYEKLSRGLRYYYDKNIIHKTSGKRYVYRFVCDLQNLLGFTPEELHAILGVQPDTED
The settings on record: protein: recombinant; tags: N-terminal GST; dsDNA, one strand shown. In a few lines: as §1

The target in assay [14] is T9, SPDEF (Homo sapiens, UniProt O95238 1-335).
T9 sequence: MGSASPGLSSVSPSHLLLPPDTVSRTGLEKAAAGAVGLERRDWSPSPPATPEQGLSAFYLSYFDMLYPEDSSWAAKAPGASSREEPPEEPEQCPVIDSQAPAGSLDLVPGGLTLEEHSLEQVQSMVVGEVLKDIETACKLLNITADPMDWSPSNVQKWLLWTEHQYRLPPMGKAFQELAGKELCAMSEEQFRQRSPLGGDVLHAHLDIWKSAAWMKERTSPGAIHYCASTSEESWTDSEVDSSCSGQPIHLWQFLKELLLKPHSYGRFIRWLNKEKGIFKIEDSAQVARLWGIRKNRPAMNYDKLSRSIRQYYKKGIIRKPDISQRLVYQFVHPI
The settings on record: protein: recombinant; tags: N-terminal GST; dsDNA, one strand shown. The essentials: as §1

Assay [15] concerns the target T10, ETV7 (Homo sapiens, UniProt Q9Y603 1-341).
T10 sequence: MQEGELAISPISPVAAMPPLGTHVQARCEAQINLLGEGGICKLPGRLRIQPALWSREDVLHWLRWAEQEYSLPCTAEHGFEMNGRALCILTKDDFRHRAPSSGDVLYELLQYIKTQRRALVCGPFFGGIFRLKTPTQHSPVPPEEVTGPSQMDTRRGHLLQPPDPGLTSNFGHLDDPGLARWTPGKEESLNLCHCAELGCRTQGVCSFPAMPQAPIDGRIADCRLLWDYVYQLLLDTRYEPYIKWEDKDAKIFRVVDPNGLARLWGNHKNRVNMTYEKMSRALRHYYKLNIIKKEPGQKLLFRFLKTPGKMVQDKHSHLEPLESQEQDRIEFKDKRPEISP
The settings on record: protein: recombinant; tags: N-terminal GST; dsDNA, one strand shown. The essentials: as §1

The target of assay [16] is T11, ELF5 (Homo sapiens, UniProt Q9UKW6-2 1-255).
T11 sequence: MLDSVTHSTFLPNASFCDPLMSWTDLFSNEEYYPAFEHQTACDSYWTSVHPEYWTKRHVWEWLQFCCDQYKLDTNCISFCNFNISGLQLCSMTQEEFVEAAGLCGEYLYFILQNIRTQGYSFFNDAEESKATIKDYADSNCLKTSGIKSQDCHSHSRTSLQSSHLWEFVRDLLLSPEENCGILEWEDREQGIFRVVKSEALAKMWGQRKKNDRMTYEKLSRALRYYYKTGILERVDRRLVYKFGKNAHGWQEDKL
The following applies: protein: recombinant; tags: N-terminal GST; dsDNA, one strand shown. In a few lines:
as §1

The target in assay [17] is T12, ETV3 (Homo sapiens, UniProt P41162-2 1-143).
T12 sequence: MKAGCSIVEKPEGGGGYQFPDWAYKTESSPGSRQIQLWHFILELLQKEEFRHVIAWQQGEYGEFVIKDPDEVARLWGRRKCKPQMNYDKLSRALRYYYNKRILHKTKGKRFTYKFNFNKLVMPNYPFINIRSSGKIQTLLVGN
The following applies: protein: recombinant; tags: N-terminal GST; dsDNA, one strand shown. In a few lines: as §1

For assay [18], the target named is ETV6 (Homo sapiens, UniProt P41212 1-452). The settings on record: protein: recombinant; tags: N-terminal GST; dsDNA, one strand shown. In a few lines:
as §1

HSF1, sequence (Q00613 whole entry): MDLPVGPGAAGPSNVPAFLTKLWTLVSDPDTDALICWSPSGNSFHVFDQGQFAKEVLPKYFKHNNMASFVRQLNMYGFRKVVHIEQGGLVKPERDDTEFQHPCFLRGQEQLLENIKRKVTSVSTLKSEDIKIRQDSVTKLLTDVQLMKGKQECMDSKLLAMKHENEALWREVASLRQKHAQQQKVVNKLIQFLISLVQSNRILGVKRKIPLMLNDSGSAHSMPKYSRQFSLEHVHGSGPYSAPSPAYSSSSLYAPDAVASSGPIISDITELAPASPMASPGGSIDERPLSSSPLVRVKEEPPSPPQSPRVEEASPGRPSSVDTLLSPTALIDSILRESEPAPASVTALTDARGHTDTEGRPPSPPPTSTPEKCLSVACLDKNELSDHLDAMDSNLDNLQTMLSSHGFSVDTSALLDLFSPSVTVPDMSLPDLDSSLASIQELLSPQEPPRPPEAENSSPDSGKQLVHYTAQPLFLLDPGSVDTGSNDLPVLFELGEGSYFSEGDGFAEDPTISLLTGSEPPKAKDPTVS
ELF4, sequence (Q99607 whole entry): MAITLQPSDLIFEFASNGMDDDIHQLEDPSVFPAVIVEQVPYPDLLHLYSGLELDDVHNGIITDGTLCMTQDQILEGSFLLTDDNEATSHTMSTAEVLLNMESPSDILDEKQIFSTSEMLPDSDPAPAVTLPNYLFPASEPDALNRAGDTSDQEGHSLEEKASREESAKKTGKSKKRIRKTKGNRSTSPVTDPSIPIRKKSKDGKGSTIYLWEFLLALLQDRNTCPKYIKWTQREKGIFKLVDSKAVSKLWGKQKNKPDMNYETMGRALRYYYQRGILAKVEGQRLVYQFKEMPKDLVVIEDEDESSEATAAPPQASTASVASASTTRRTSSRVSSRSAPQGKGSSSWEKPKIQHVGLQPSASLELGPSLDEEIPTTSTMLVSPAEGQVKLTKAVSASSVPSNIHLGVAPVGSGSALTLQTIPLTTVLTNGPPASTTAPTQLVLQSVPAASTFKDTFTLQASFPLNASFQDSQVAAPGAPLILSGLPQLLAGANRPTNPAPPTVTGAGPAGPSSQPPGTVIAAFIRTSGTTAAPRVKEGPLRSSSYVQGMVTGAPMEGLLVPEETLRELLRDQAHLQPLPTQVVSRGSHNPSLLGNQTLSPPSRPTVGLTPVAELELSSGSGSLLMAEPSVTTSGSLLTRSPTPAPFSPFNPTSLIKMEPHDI
ETV6, sequence (P41212 whole entry): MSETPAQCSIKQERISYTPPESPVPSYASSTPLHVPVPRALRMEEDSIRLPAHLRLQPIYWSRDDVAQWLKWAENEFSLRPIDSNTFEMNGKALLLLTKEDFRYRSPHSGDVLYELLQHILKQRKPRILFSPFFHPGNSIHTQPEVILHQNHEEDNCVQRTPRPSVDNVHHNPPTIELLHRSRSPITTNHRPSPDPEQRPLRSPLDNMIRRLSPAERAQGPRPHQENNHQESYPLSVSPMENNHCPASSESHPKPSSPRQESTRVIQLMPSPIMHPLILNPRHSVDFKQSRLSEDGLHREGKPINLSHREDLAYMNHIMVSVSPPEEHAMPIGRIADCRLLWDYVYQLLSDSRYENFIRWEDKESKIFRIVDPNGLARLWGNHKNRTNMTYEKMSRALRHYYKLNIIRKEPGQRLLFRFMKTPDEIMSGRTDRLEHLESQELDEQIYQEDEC
ETV5, sequence (P41161 whole entry): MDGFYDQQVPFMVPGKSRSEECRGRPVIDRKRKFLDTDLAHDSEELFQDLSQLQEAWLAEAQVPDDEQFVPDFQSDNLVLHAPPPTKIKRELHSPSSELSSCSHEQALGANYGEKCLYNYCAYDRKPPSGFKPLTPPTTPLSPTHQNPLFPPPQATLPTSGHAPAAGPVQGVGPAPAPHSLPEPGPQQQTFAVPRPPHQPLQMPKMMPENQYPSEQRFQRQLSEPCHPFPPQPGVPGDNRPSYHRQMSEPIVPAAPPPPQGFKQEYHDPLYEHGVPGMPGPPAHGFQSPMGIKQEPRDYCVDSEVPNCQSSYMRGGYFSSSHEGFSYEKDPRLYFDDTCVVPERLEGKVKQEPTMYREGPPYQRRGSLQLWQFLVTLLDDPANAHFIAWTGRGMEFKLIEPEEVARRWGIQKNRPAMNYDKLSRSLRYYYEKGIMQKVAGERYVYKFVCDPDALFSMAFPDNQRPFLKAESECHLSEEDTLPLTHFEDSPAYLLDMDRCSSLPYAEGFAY
ETV1, sequence (P50549 whole entry): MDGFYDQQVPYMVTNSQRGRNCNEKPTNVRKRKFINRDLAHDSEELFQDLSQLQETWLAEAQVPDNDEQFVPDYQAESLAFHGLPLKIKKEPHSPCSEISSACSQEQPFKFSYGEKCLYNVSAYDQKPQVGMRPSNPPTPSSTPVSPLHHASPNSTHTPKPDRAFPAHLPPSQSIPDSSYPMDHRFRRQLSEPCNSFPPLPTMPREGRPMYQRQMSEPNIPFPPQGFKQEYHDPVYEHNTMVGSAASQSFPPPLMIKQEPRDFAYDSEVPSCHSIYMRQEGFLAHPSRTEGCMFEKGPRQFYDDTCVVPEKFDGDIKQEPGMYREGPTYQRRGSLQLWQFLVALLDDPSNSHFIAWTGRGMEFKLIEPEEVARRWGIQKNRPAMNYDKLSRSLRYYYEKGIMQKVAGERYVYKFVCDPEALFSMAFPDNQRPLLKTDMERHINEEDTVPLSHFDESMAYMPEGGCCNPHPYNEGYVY
CRX, sequence (O43186 whole entry): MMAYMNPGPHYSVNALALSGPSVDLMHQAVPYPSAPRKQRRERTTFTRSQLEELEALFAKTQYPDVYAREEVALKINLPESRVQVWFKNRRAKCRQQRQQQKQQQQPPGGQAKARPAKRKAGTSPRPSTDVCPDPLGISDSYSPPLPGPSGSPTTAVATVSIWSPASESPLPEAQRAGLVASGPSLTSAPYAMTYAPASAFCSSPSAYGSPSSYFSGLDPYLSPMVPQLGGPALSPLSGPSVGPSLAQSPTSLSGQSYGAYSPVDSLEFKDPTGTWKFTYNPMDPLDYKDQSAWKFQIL

Take AACTGC: the binding signal in [1] was 1.42 fold enrichment (6-mer frequency, TF over GST control); in assay [2] it was 1.38 fold enrichment (6-mer frequency, TF over GST control); in [3] it was 1.07 fold enrichment (6-mer frequency, TF over GST control); in [4], 1.49 fold enrichment (6-mer frequency, TF over GST control); in [5], 1.31 fold enrichment (6-mer frequency, TF over GST control); in [6], 1.33 fold enrichment (6-mer frequency, TF over GST control). Also, the binding signal in assay [7] was 1.19 fold enrichment (6-mer frequency, TF over GST control); in [8], 1.32 fold enrichment (6-mer frequency, TF over GST control); in assay [9], 1.05 fold enrichment (6-mer frequency, TF over GST control); in [10], 1.36 fold enrichment (6-mer frequency, TF over GST control); in [11] it was 1.22 fold enrichment (6-mer frequency, TF over GST control); in [12], 1.37 fold enrichment (6-mer frequency, TF over GST control). Further, the binding signal in assay [13] was 1.3 fold enrichment (6-mer frequency, TF over GST control); in [14], 1.28 fold enrichment (6-mer frequency, TF over GST control); in [15], 1.3 fold enrichment (6-mer frequency, TF over GST control); in assay [16], 1.36 fold enrichment (6-mer frequency, TF over GST control); in [17] it was 1.39 fold enrichment (6-mer frequency, TF over GST control); in [18], 1.3 fold enrichment (6-mer frequency, TF over GST control).
